What was measured:
Details in all cases: concentration: 1 μM, replicates: in singlicate; n = 1
RIOK1 = tested on: RIOK1
RIOK2 = tested on: RIOK2
RIOK3 = tested on: RIOK3
RIPK1 = tested on: RIPK1
RIPK2 = tested on: RIPK2
RIPK4 = tested on: RIPK4
RIPK5 = tested on: RIPK5
ROCK1 = tested on: ROCK1
ROCK2 = tested on: ROCK2
ROS1 = tested on: ROS1
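Also: KINOMEscan kinase panel screen.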

Compound	%Inh (RIOK1) [%]	%Inh (RIOK2) [%]	%Inh (RIOK3) [%]	%Inh (RIPK1) [%]	%Inh (RIPK2) [%]	%Inh (RIPK4) [%]	%Inh (RIPK5) [%]	%Inh (ROCK1) [%]	%Inh (ROCK2) [%]	%Inh (ROS1) [%]
Cn1cc(-c2cnc(N)c3c(-c4ccc5c(c4)CCN5C(=O)Cc4ccccc4)csc23)cn1 [GSK2593074]	33	0	6	100	96.1	100	55	0	11	0
Cc1ccc(NC(=O)c2ccnc(N3CCCCC3)c2)cc1-c1ccc(C(=O)NCC2CC2)cc1 [GW775610]	50	0	35	43	0	36	0	25	7	10
O=C(O)C(F)(F)F.O=c1[nH]ccc2nc(N[C@@H]3CCNC3)nc(Nc3cc(Cl)cc(Cl)c3)c12 [GSK2188764]	97.4	29	100	16	30	44	10	99.5	99.7	0
CCNC(=O)/C=C/c1n[nH]c2cc(Sc3ccccc3C(=O)NC)ccc12	0	7	0	0	29	4	18	4	1	33
O=C(Nc1n[nH]c2cc(-c3cccs3)ccc12)C1CC1 [SB-731284]	85	18	82	59	4	10	48	31	32	0
O=C(Nc1n[nH]c2nc(-c3ccccc3)ccc12)C1CC1 [SB-708999]	35	1	37	63	0	2	0	21	12	0
CN(C)CCOc1ccc(-c2cc(-c3ccc(Cl)c(O)c3)c(-c3ccncc3)[nH]2)cc1.Cl.Cl [SB-684387]	0	32	0	36	88	7	13	99.2	98.9	10
COc1ccc(C2=C(Nc3cccc(O)c3)C(=O)NC2=O)cc1 [SB-390766]	22	0	0	0	32	10	0	18	19	0
Cc1ccc(-c2ccc3occ(-c4ccc(S(C)=O)cc4)c3c2)nn1 (centres unmarked)	0	10	0	0	0	0	0	6	0	0
CC(C)NCC(Cc1ccccc1)NC(=O)c1cc(Br)c(-c2ccnc3[nH]ccc23)s1.Cl.Cl (centres unmarked) [GSK1383281]	72	84	60	0	0	15	9	99.6	99.6	46
Cc1cccc(Nc2nc(NCCN)ncc2C(N)=O)c1 [GSK1292139]	89	3	90.2	20	0	81	14	82	81	19
Cc1cccc(Nc2nc(N[C@H]3CCCC[C@H]3N)ncc2C(N)=O)c1.Cl [GSK986310]	48	42	42	7	2	68	17	85	82	62
CNc1nccc(-c2ccc3c(N)n[nH]c3c2)n1 [GSK2206003]	98.2	85	82	8	0	41	0	52	62	22
Cc1cc(-c2ccnc(Nc3cccc(C#N)c3)n2)cc(C)c1O [GSK1440913]	100	91.7	97.9	53	28	37	8	0	0	64
N#CC1(c2cccc(C(=O)Nc3cccc(Oc4ccc5nc(NC(=O)C6CC6)sc5n4)c3)c2)CC1	0	0	0	15	55	0	0	0	0	1
COc1cccc(NC(=O)NCCNc2ccnc(Nc3ccc(F)cc3)n2)c1 [GSK1379879]	31	0	13	13	0	23	0	6	15	0
CN(C)CCNS(=O)(=O)c1ccc(-c2ccnc3[nH]ccc23)cc1 [GSK977620]	78	78	64	0	0	3	0	99.6	98.3	48
Cc1ccccc1CC(=O)N1CCc2cc(-c3cn(C)c4ncnc(N)c34)ccc21 [GSK2603346]	8	31	100	100	63	0	69	10	14	2
Cc1ccc(NC(=O)c2cccc(N3CCCCC3)c2)cc1-c1ccc(C(=O)NCC2CC2)cc1 [GSK1917008]	34	15	0	13	6	29	0	2	0	6
NCCC(NC(=O)c1cc(Br)c(-c2ccnc3[nH]ccc23)s1)c1ccccc1.O=C(O)C(F)(F)F.O=C(O)C(F)(F)F (centres unmarked) [GSK1307810]	100	97.9	100	81	4	0	1	100	99.8	29
CCn1cnc2c(NCc3ccccc3)ncnc21 [SKF-96418]	0	0	0	0	0	13	28	56	16	0
COc1cc(Nc2ccnc3cc(-c4ccncc4)ccc23)cc(OC)c1OC.Cl [GW494610]	39	11	0	0	83	0	0	31	14	16

Compound	%Inh (RIOK1) [%]	%Inh (RIOK2) [%]	%Inh (RIOK3) [%]	%Inh (RIPK1) [%]	%Inh (RIPK2) [%]	%Inh (RIPK4) [%]	%Inh (RIPK5) [%]	%Inh (ROCK1) [%]	%Inh (ROCK2) [%]	%Inh (ROS1) [%]
Fc1cc(Cl)ccc1Nc1ccnc2cc(-c3ccc(CN4CCOCC4)o3)ccc12 [GW560109]	30	0	0	0	94.4	0	0	5	46	0
Cn1cc(-c2ccc3c(c2)CCN3C(=O)Cc2cc(F)cc(C(F)(F)F)c2)c2c(N)ncnc21 [GSK2635225]	21	2	26	100	59	0	0	3	6	29
CC(C)(C)c1ccc(C(=O)Nc2cn3cc(-n4ccnc4)ccc3n2)cc1	0	6	0	2	24	0	34	0	0	0
COc1cc(Nc2nccc(N3CCC(NC(=O)Nc4ccc5c(c4)OCO5)C3)n2)cc(OC)c1OC (centres unmarked) [GSK1379766]	79	0	81	0	19	62	0	25	44	36
Cc1nn2c(=O)cc(N3CCO[C@H](C)C3)nc2n1Cc1cccc(Cl)c1Cl [GSK2373693]	39	39	5	2	61	19	0	73	5	0
O=C(Nc1c(F)cccc1F)c1cc(C(=O)c2ccccc2F)c[nH]1 [GSK1326180]	11	4	6	0	0	0	0	0	9	0
Cc1cc(-c2c(-c3ccc(F)cc3)ncn2CCCN2CCOCC2)nc(N)n1 [SB-222517]	10	0	11	0	0	14	11	29	0	19
O=C(O)C(F)(F)F.O=c1[nH]ccc2nc(N[C@@H]3CCNC3)nc(Nc3ccc4c(c3)S(=O)(=O)CC4)c12 [GSK2181306]	98.9	60	92.9	0	9	96	94.4	99.7	99.7	29
Fc1cc(Cl)ccc1Nc1ccnc2cc(-c3ccc(CN4CCSCC4)o3)ccc12 [GW560106]	9	0	0	0	94.7	0	0	29	32	20
Cc1ccc(O)cc1Nc1ccnc2cc(-c3ccc(CN4CCCCC4)o3)ccc12 [GW557777]	16	0	21	12	91	4	12	0	0	11
Cc1ccc(O)cc1Nc1ccnc2ccc(C(C)(C)C)cc12 [GW856805]	15	0	11	16	79	41	22	51	39	28
CSc1ccc(NC2=C(c3ccc(Cl)cc3)C(=O)NC2=O)cc1 [SB-317658]	3	0	20	0	0	16	7	38	0	3
Cc1ccc(C)c(NC(=O)Nc2ccc(C)c(-c3ccc(C(=O)Nc4ccncc4)cc3)c2)c1 [GSK1398473]	38	48	0	42	8	11	7	0	0	0
COC(=O)Nc1nc2ccc(Oc3ccc(NC(=O)Nc4cc(C(F)(F)F)ccc4F)cc3)cc2[nH]1.Cl [GW654607]	2	0	21	74	81	18	0	43	16	6
COc1cccc(-c2nc(-c3ccccc3)[nH]c2-c2ccncc2)c1 [SB-610250]	18	0	0	0	75	11	0	24	13	0
CN(c1ccc(NC(=O)N2CCN(CCCN3CCOCC3)CC2)cc1)c1ccnc(Nc2ccc(CS(C)(=O)=O)cc2)n1.Cl [GW830899]	80	0	82	4	17	100	0	0	0	5
COc1cccc(C2=C(Nc3cccc(O)c3)C(=O)NC2=O)c1 [SB-390771]	49	0	17	0	18	22	3	3	5	0
c1ccc(Oc2ccc(Nc3ccnc4cc(-c5ccc(CN6CCCCC6)o5)ccc34)cc2)nc1 [GW567143]	3	13	0	0	96.3	0	0	19	0	0
CN(c1ccc(NC(=O)Nc2cccc(Cl)c2)cc1)c1ccnc(N)n1.Cl [GW830707]	0	0	0	0	1	5	0	53	35	12
CC(C)c1nc(-c2ccc(F)c(NS(=O)(=O)c3c(F)cccc3F)c2)c(-c2ccnc(Nc3ccc(N4CCOCC4)nc3)n2)s1 [GSK1804250]	30	13	84	0	97.6	0	19	12	2	17
CN(c1ccc(F)c(NC(=O)c2cccc(OC(C)(C)C#N)c2Cl)c1)c1ccc2nc(NC(=O)C3CC3)sc2n1	0	71	27	0	36	2	0	0	0	0
N#Cc1cnc2cc(-c3cnc(CNCCN4CCOCC4)s3)ccc2c1Nc1ccc(Oc2ccccc2)cc1 [GW664114]	15	0	29	0	26	21	81	0	2	0

Compound	%Inh (RIOK1) [%]	%Inh (RIOK2) [%]	%Inh (RIOK3) [%]	%Inh (RIPK1) [%]	%Inh (RIPK2) [%]	%Inh (RIPK4) [%]	%Inh (RIPK5) [%]	%Inh (ROCK1) [%]	%Inh (ROCK2) [%]	%Inh (ROS1) [%]
Nc1ncnc2scc(-c3ccc(NC(=O)Cc4cc(F)ccc4F)cc3)c12.O=C(O)C(F)(F)F [SB-731254-M]	0	13	1	0	23	20	53	0	0	17
Cl.Cl.NCC(NC(=O)c1cc(-c2cccnc2)c(-c2ccnc3[nH]ccc23)s1)c1ccccc1 (centres unmarked) [GSK1323434]	60	54	57	10	26	16	0	99.7	99.4	20
O=C(Nc1n[nH]c2nc(-c3cccc(O)c3)ccc12)C1CC1 [SB-711805]	53	11	59	14	5	37	7	2	0	0
Cl.N#CCc1ccc(Nc2nccc(Nc3ccc(Oc4ccccc4)cc3)n2)cc1 [GW639905]	21	23	0	0	96.1	0	17	31	34	0
Nc1cccc(-c2ccc3c(N)n[nH]c3c2)c1 [GSK2193613]	93.9	64	55	0	0	49	0	42	48	17
Cc1ccc(Nc2ccnc(Nc3ccc(C)c(F)c3)n2)cc1O.Cl [GW582868]	19	2	4	1	55	13	0	22	16	33
CC(=O)Nc1cn2nc(Oc3cccc(NC(=O)c4cccc(C(F)(F)F)c4)c3)ccc2n1	0	0	39	0	67	0	0	0	0	0
Cc1ccc(NC(=O)c2ccc(Cl)c(Cl)c2)cc1-c1ccc(C(=O)Nc2ccncc2)cc1 [GSK1398460]	50	0	53	23	11	6	4	0	0	20
CCOc1nccc(-c2c(-c3ccc(F)cc3)ncn2C2CCNCC2)n1 [SB-249175]	44	24	42	23	31	53	8	53	19	11
Nc1ncc(-c2ccc3nccc(-c4ccncc4)c3c2)cc1S(=O)(=O)N1CCCCC1 [GSK1693850]	30	89	41	31	22	5	25	11	13	43
CN(C)c1ncnc2nc[nH]c12 [SKF-31736]	0	0	0	0	0	26	10	58	31	0
CS(=O)(=O)c1cccc(CNc2nc(Nc3ccc4c(c3)CCC(=O)N4)ncc2C(F)(F)F)c1	62	0	59	0	2	17	0	0	0	31
COc1ccc(NC(=O)c2ccoc2)cc1-c1ccc(C(=O)NCC2CC2)cc1 [GW810437]	8	1	5	0	4	34	14	36	0	0
Nc1ncc(-c2cn[nH]c2)c2scc(-c3ccc4c(c3)CCN4C(=O)Cc3ccccc3)c12 [GSK2593067]	75	86	57	100	94.6	0	10	41	36	9
CCn1c(-c2nonc2N)nc2c(-c3ccccc3)ncc(OCCCN)c21.O=C(O)C(F)(F)F.O=C(O)C(F)(F)F [GSK260205]	7	15	0	0	30	10	0	91.7	98.4	0
COC(=O)Nc1nc2cc(Oc3ccc(NC(=O)Nc4cccc(SC)c4)cc3)ccc2[nH]1.Cl [GW697999]	13	0	2	4	29	2	0	82	55	0
O=C1NC(=O)C(c2ccccc2Cl)=C1Nc1cccc(Cl)c1 [SB-342409]	4	0	0	4	100	21	14	0	0	0
CN(c1ccc2c(c1)nc(NCc1ccccc1)n2C)c1ccnc(Nc2ccc(CS(C)(=O)=O)cc2)n1.Cl [GW811603]	50	0	44	100	0	49	24	20	47	57
COC(=O)Nc1nc2ccc(Oc3ccc(CC(=O)Nc4cc(C(F)(F)F)ccc4F)cc3)cc2[nH]1 [GW680903]	0	0	8	84	48	8	0	31	12	0
O=C(Nc1n[nH]c2nc(-c3ccccc3O)ccc12)C1CC1 [SB-711880]	43	0	33	70	0	40	0	0	0	0
COc1cc(Nc2nccc(N3CCC(NS(=O)(=O)c4ccc(NC(C)=O)cc4)CC3)n2)cc(OC)c1OC [GSK1379825]	76	66	59	81	80	48	0	28	26	48

From article PMC5540273 (PLoS ONE, 2017)
